Screening results as filed in PubChem BioAssay.
mHTT CaM bind: inhibitors of human mutant huntingtin-calmodulin interaction; P42858; AlphaScreen His-mHTT/GST-CaM binding, luminescence; inhibition, % at 15 µM; 3.6% of 190,000 active;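 also: 0% = both proteins with DMSO and 100% = one protein alone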
Pf apPOL block: Pf-apPOL DNA polymerase inhibition; Recombinant Pf-apPOL, molecular beacon fluorescence, 1.5 h; inhibition, % at 10 µM; 0.25% of 210,000 active; AID 1794808
Starred values were filed as active, the others as inactive; . = no result given; ! = repeats disagree. A selection: hits, their analogues and other compounds. The true share with any hit is near 3.5%. Rule as the data show it: active = inhibition above about 50%; inactive = the rest.

SMILES	mHTT CaM bind	Pf apPOL block
CCOc1ccccc1C(=O)N1CCC(COc2ccc(C(=O)N3CCCC3)cc2)CC1	15	-1
OC(CNCCc1ccccc1)CN1c2ccccc2Sc2ccccc21 (stereo unspecified)	100*	-1
CCc1onc(C)c1C1CCCN1C(=O)Nc1ccc(C)cc1 (stereo unspecified)	-7	11
Cc1ccc(S(=O)(=O)N2CCC(=O)N(C(COC(=O)Nc3ccccc3)Cc3ccccc3)CC2)cc1 (stereo unspecified)	2	-10
O=C(Cc1nc(-c2ccccn2)n[nH]1)Nc1ccccc1F	94*	-6
Oc1ccc(N=Cc2ccc(OCc3ccccc3)cc2)cc1	35	0
COc1cc(OC)c(NC(=O)C2CCCN(c3nccc4sccc34)C2)cc1Cl (stereo unspecified)	45	-5
O=C(Cn1c(-c2ccccc2Cl)nc2ccccc2c1=O)Nc1ccc(F)c(Cl)c1	100*	-4
O=C(Nc1ccc(S(=O)(=O)Nc2nccs2)cc1)Nc1ccc(Cl)c(Cl)c1	78*	-3
O=[N+]([O-])c1ccc(Sc2c(-c3ccccc3)nc3ccccn23)cc1	.	1
Cc1cc(C(=O)NCc2ccccc2)nc2cc(-c3cccs3)nn12	-5	3
COc1cc(C(C[N+](=O)[O-])c2c(C)[nH]c3ccccc23)ccc1O (stereo unspecified)	61*	1
CSc1cccc(NC(=O)N2CCc3c(c(COCc4ccccc4F)nn3C)C2)c1	25	-5
CN(CC(=O)NCc1ccccc1)S(=O)(=O)c1ccc2[nH]c3c(c2c1)CCCC3	46	-4
Cn1c(=O)oc2cc(-c3noc(-c4cccc(Cl)c4)n3)ccc21	-13	-1
Cc1ccccc1NC(=O)c1ccc(-c2cccc(F)c2)nc1	-1	8
c1ccc(-c2n[nH]c(C3CCCN3Cc3ccco3)n2)cc1 (stereo unspecified)	33	3
COC(=O)c1ccc(NC(=O)Cc2csc(-n3cccc3)n2)cc1	3	1
COc1ccc(-n2c3nc(=O)[nH]c(=O)c-3cc3ccccc32)cc1	7	4
Nc1c(C(=O)Nc2ccc(F)cc2)sc2[nH]c(=O)c(C(=O)O)cc12	46	-5
O=C1S/C(=C\c2ccc(O)c(O)c2)C(=O)N1c1ccc(Cl)cc1	88*	-6
CCCc1cc(=O)n(-c2ccc([N+](=O)[O-])cc2)[nH]1	52*	-1
Cc1nc(-c2ccccc2)sc1C(=O)N1CCC(C(C)C(=O)NC2CCCC2)CC1 (stereo unspecified)	100*	-1
Cc1c(Cl)cccc1S(=O)(=O)N1CCCC(C)(C(=O)NCc2ccccc2)C1 (stereo unspecified)	65*	-4
Cc1ccsc1CN1CCCC(n2c(=O)n(C)c3cncnc32)C1 (stereo unspecified)	7	1
SMILES	mHTT CaM bind	Pf apPOL block
O=C(c1cc([N+](=O)[O-])ccc1N1CCCC1)N1CCOCC1	-2	-4
O=C1Nc2ccc(Br)cc2/C1=C/c1ccc(F)cc1	14	0
O=c1[nH]c2ccc(Br)cc2c(-c2ccccc2)c1[N+](=O)[O-]	8	-8
O=C(c1cc(F)c(F)cc1Cl)N1CCCC1	2	5
COc1ccccc1N1CCN(C(=O)c2ccccc2Cl)CC1	-5	0
O=C(NCCOc1ccc(-c2ccccn2)nn1)c1cccs1	100*	-15
O=C1OC(c2ccc(Br)cc2)=N/C1=C\c1ccc(Br)o1	4	0
O=C1OCCN1C(=O)[C@H]1[C@H](c2ccc([N+](=O)[O-])cc2)C(c2ccc(F)cc2)=NN1c1ccccc1	54*	-8
O=C1NC(=S)SC1=Cc1ccc(Sc2ccc(Cl)cc2)c([N+](=O)[O-])c1	.	69*
CCCN1C(=O)/C(=C\c2nc3ccccc3c(=O)[nH]2)c2cc(Br)ccc21	68*	4
O=C(Nc1ccnc2ccc(Cl)cc12)c1ccncc1	1	-2
O=C(c1ccc[nH]c1=O)N1CCN(Cc2nc3ccccc3n2Cc2ccccc2)CC1	7	-15
COc1ccc(N2C(=O)CCc3c(-c4ccccc4)cc(N(C)C)cc32)cc1	24	-4
CCCN(CCC)S(=O)(=O)c1ccc(C(=O)Nc2nc(-c3ccccn3)cs2)cc1	88*	-7
COc1cccc2cc(-c3nc4ccccc4[nH]3)c(=Nc3ccc(C(N)=O)cc3)oc12	-1	0
CC(C(=O)NCc1ccc(F)cc1Cl)N1C(=O)COc2ccc(Cl)cc21 (stereo unspecified)	-13	-14
CCN(CC)C(=O)C1CCCN(Cc2ccc([N+](=O)[O-])o2)C1 (stereo unspecified)	2	-28
COc1ccccc1N1CCN2c3ccccc3CC(C(=O)NC3CC3)C2C1 (stereo unspecified)	0	-1
COc1ccc(-c2ccc(CN3C(CC(C)C)C(=O)N(Cc4cn(CCC5OCCO5)nn4)CCS3(=O)=O)cc2)cc1OC (stereo unspecified)	21	-8
CCOc1cc(N2CCOCC2)ccc1[N+](=O)[O-]	1	-3
Cc1[nH]c2ccccc2c1C(C[N+](=O)[O-])c1ccc(F)cc1 (stereo unspecified)	54*	-6
COCCN1C(=O)C(O)=C(C(=O)c2cccs2)C1c1cccc(Br)c1 (stereo unspecified)	1	-6
Cc1cc(OCC(=O)N2N=C(c3ccccc3)CC2(O)C(F)(F)F)ccc1Cl (stereo unspecified)	100*	-12
O=C(Nc1nccs1)C1COc2ccccc2O1 (stereo unspecified)	-3	13
O=C(Nc1ccc(S(=O)(=O)N2CCCCC2c2cccnc2)cc1)c1cccc(F)c1 (stereo unspecified)	14	-6
SMILES	mHTT CaM bind	Pf apPOL block
Cc1cc(-c2ccccc2)nc2cc(C(=O)Nc3ccc(F)cc3F)nn12	1	-28
Cc1cccc(C(=O)Sc2n[nH]c(=O)[nH]c2=O)c1	70*	-12
CCn1nc(C)c([N+](=O)[O-])c1C(=O)Sc1ccc(C(F)(F)F)cn1	.	2
COc1cc(OC)cc(C2=NC3(CCCCC3)N(C(=O)c3ccc(OC)c(OC)c3)C2=S)c1	76*	0
Cn1nc(CC#N)c(C#N)c1N	.	11
O=c1oc(=O)n(Cc2ccc(Cl)c(Cl)c2)c2ccccc12	99*	-3
COC(=O)c1ccc(C(=O)N(CCn2cccn2)c2nc3c(C)cc(C)cc3s2)cc1	100*	-4
CC(C)c1ccc(NC(=O)C2CCCN(C(=O)c3ccc(Cl)cc3)C2)cc1 (stereo unspecified)	28	0
Cc1ccccc1-n1nc(C)c(C(=O)NCc2cccnc2)c1C(C)C	3	-1
CC1CCN(S(=O)(=O)N2CCCC(C(=O)NC3CCCC3)C2)CC1 (stereo unspecified)	-13	-17
Cc1cc(C(=O)Nc2ccc3c(c2)C(=O)N(C)C3=O)on1	-6	-9
COc1ccc(NC(=O)Nc2cccc(C)n2)cc1	-6	4
COc1ccc(C2C=C(c3ccc(F)cc3)Nc3nc4ccccc4n32)c(OC)c1 (stereo unspecified)	-8	-4
COc1ccc(CNC(=O)CN2CCN(C(=O)Nc3ccc(F)cc3)CC2=O)cc1	-8	-5
O=C(COc1nsnc1N1CCCCC1)Nc1ccc(Br)cc1	51*	-9
